In ChEMBL document CHEMBL4513141, “CO-ADD screening of NIH (USA) - Clinical Collection” (2021):
Potency and affinity values are given separately.

The compounds below were run on Staphylococcus aureus. Settings: Concentration 20 uM; ASSAY_TEST Inhibition of Bacterial Growth; detection method Absorption (OD600); MEDIA CAMHB; plate type 384well; NBS; CORNING #3640; time 18 hr.
For `NS(=O)(=O)Cc1noc2ccccc12` [ZONISAMIDE], the Inhibition was 1.04%.
`C=CCc1ccc(O)c(-c2ccc(O)c(CC=C)c2)c1` [HONOKIOL] showed an Inhibition of 11.41%.
Compound `Nc1nc2c(ncn2COCCO)c(=O)[nH]1` [ACYCLOVIR] has an Inhibition of -22.02%.
For `CNCCCCOc1ccccc1Cc1ccccc1.Cl`, the Inhibition was 10.88%.
`COc1cc2c(cc1OC)C(=O)C(CC1CCN(Cc3ccccc3)CC1)C2.Cl` (stereo unspecified) [DONEPEZIL HYDROCHLORIDE] was tested, and the Inhibition was 12.57%.
For `CC(C)c1ccc2c(c1)c(SC(C)(C)C)c(CC(C)(C)C(=O)O)n2Cc1ccc(Cl)cc1`, the Inhibition was 10.09%.
Work on `C[C@]12CCC(=O)C=C1CC[C@@H]1[C@@H]2C(=O)C[C@@]2(C)[C@H]1CC[C@]2(O)C(=O)CO` [CORTISONE] yielded an Inhibition of 18.73%.
Compound `CCCCC1=NC2(CCCC2)C(=O)N1Cc1ccc(-c2ccccc2-c2nnn[nH]2)cc1` [IRBESARTAN] has an Inhibition of 6.34%.
For `CN(C/C=C/C#CC(C)(C)C)Cc1cccc2ccccc12.Cl` [TERBINAFINE HYDROCHLORIDE], the Inhibition was 10.26%.
`C[C@]12C=CC(=O)C=C1CC[C@@H]1[C@@H]2[C@@H](O)C[C@@]2(C)[C@H]1CC[C@]2(O)C(=O)COC(=O)CCC(=O)[O-].[Na+]` [PREDNISOLONE SODIUM SUCCINATE] showed an Inhibition of 5.71%.
With `CCOC(=O)[C@@H](CCc1ccccc1)N[C@@H](C)C(=O)N1CCC[C@H]1C(=O)O.O=C(O)/C=C\C(=O)O` the Inhibition was 8.37%.
With `COCCOC(=O)C1=C(C)NC(C)=C(C(=O)OC(C)C)C1c1cccc([N+](=O)[O-])c1` (stereo unspecified) [NIMODIPINE] the Inhibition was 7.57%.
Work on `CC(C)(C)NCC(O)c1ccc(O)c(CO)c1.CC(C)(C)NCC(O)c1ccc(O)c(CO)c1.O=S(=O)(O)O` (stereo unspecified) [ALBUTEROL SULFATE] yielded an Inhibition of 8.55%.
`COC1=CC(=O)C[C@@H](C)[C@]12Oc1c(Cl)c(OC)cc(OC)c1C2=O` [GRISEOFULVIN] gave an Inhibition of 7.83%.
Work on `CCC1=C(C)CN(C(=O)NCCc2ccc(S(=O)(=O)NC(=O)N[C@H]3CC[C@H](C)CC3)cc2)C1=O` [GLIMEPIRIDE] yielded an Inhibition of 15.98%.
In the case of `COC(=O)C1=C(C)NC(C)=C(C(=O)OC(C)C)C1c1cccc2nonc12` (stereo unspecified) [ISRADIPINE], the Inhibition is reported as 14.31%.
`Cl.NC[C@H]1CC[C@H](C(=O)Oc2ccc(CCC(=O)O)cc2)CC1` [CETRAXATE HYDROCHLORIDE] showed an Inhibition of 14.3%.
`CC(=O)OCC(=O)NCCCOc1cccc(CN2CCCCC2)c1.Cl` [ROXATIDINE ACETATE HYDROCHLORIDE] gave an Inhibition of 9.98%.
With `Cl.Clc1ccc2nsnc2c1NC1=NCCN1` [TIZANIDINE HYDROCHLORIDE] the Inhibition was -18.93%.
Work on `CC(C)C[C@H](NC(=O)[C@@H](O)[C@H](N)Cc1ccccc1)C(=O)O` [UBENIMEX] yielded an Inhibition of 8.9%.
`Cl.Clc1cccc(Cl)c1NC1=NCCN1` [CLONIDINE HYDROCHLORIDE] gave an Inhibition of 11.8%.
`NS(=O)(=O)c1cc2c(cc1Cl)NCNS2(=O)=O` [HYDROCHLOROTHIAZIDE] was tested, and the Inhibition was 6.38%.
`CCc1cc(C(N)=S)ccn1` [ETHIONAMIDE] gave an Inhibition of 13.26%.
With `CC[C@H](C)C(=O)O[C@H]1C[C@@H](C)C=C2C=C[C@H](C)[C@H](CC[C@@H]3C[C@@H](O)CC(=O)O3)[C@H]21` [LOVASTATIN] the Inhibition was 9.76%.
`CC(N)(Cc1ccc(O)c(O)c1)C(=O)O` (stereo not drawn) [METHYLDOPA (RACEMIC)] showed an Inhibition of -29.5%.
`CC(=O)O.CC(C)C[C@H](NC(=O)[C@@H](COC(C)(C)C)NC(=O)[C@H](Cc1ccc(O)cc1)NC(=O)[C@H](CO)NC(=O)[C@H](Cc1c[nH]c2ccccc12)NC(=O)[C@H](Cc1c[nH]cn1)NC(=O)[C@H]1CCC(=O)N1)C(=O)N[C@H](CCCNC(=N)N)C(=O)N1CCC[C@@H]1C(=O)NNC(N)=O` was tested, and the Inhibition was 9.86%.
With `CC(=O)C1(O)CCC2C3CC(C)C4=CC(=O)C=CC4(C)C3(F)C(O)CC21C` (stereo unspecified) the Inhibition was 5.95%.
Compound `O=C1N[C@H](C(=O)O)CS1` [PROCYSTEINE] has an Inhibition of 10.52%.
`CC(Oc1c(Cl)cccc1Cl)C1=NCCN1.Cl` (stereo unspecified) [LOFEXIDINE HYDROCHLORIDE] gave an Inhibition of 7.96%.
Work on `CCN(Cc1ccncc1)C(=O)C(CO)c1ccccc1` (stereo unspecified) [TROPICAMIDE] yielded an Inhibition of 7.97%.
`CC(=O)SCC(Cc1ccccc1)C(=O)NCC(=O)OCc1ccccc1` (stereo unspecified) [RACECADOTRIL] was tested, and the Inhibition was 11.13%.
